Source: PubChem (National Center for Advancing Translational Sciences (NCATS))
This is a sample that favours compounds with a hit; in the whole collection about 7.4% have one here.
ELG1 genotox – inducers of genotoxicity in HEK293T ELG1-luciferase cells. HEK293T ELG1-luciferase reporter, luminescence, 16 h. Potency, µM (titrated, usually from 46 µM), without a hit: at the top dose activity change, positive = activation, actives largely listed as activators. hit rate 1.3% among 330,000; note: % of control where 0% means no effect; nearly all actives have a fitted effect of over 60% in size
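DMSO vehicle served as control against compound-treated ELG1-luciferase HEK293T cells; exposure lasted 16 hr at 37 °C and 5% CO2, followed by ONE-Glo luminescence detection after 30 min.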
p53 reactivator – re-activators of mutant p53. H1299 p53-A138V BP100-luciferase reporter, luminescence, 24 h. Potency, µM (doses to about 92.2 µM), without a hit: top-dose activity change, positive = activation, hits mostly activators. hit rate 0.063% among 320,000; note: % of control where 0% means no effect; nearly all actives have a fitted effect of over 45% in size
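H1299 (p53-null), stable ts p53-A138V + BP100-Luc; 1000 cells/well, Opti-MEM/10% FBS; cpd 4 pt, 1:5; 24 h, 37 deg C, 5% CO2; detection reagent 10 min RT; luminescence.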
Rab9 promoter act – activators of Rab9 promoter; Potency, µM (titrated, usually from 9.22 µM), for inactives: at the top dose activation, negative = inhibition, most hits filed as activators; Huh7 Rab9 promoter-luciferase reporter, luminescence, 24 h; AID 485297; hit rate 2.8% among 320,000; note: % of control where 0% means no effect; nearly all actives have a fitted effect of over 60% in size
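Luciferase signal after 10 min detection reagent at ambient indicates Rab9 promoter upregulation; stably transfected Huh7 cells were treated 24 h with compound in DMSO at 37 °C, 5% CO2.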
SMN2 splice enh – enhancers of SMN2 splice variant expression; HEK293 SMN2-luciferase splicing reporter, luminescence, 30-36 h; Potency, µM (titrated, usually from 46.1 µM), without a hit: at the top dose activity change, positive = activation, most hits filed as activators; hit rate 2.8% among 210,000; AID 1458; note: % of control where 0% means no effect; nearly all actives have a fitted effect of over 55% in size
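HEK293 cells carry an SMN2 minigene-luciferase reporter in which exon 7 inclusion puts luciferase in frame. Cells were seeded at 2000 cells/well, attached for 10-12 hours, then exposed to compounds for 30-36 hours at 37C before ONE-Glo luminescence.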
NPC1 promoter act – activators of NPC1 promoter | Potency, µM (titrated, usually from 9.22 µM), for inactives: top-dose activation, actives largely listed as activators | Huh7 NPC1 promoter luciferase reporter, 24 h | AID 485313 | hit rate 2.4% among 320,000; note: % of control where 0% means no effect; nearly all actives have a fitted effect of over 60% in size
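Compounds in DMSO were transferred onto Huh7 NPC1-luciferase reporter cells pre-incubated 2 h; after 24 h at 37 °C, Amplite reagent was dispensed and luminescence recorded 10 min later.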
FLuc counter – inhibits or activates purified firefly luciferase, miR-21 counter-screen; purified FLuc, Km substrates, luminescence inhibition; Potency, µM (doses to about 57.5 µM), inactives show at the highest dose activity change, negative = inhibition, hits mostly inhibitors; hit rate 6.9% among 360,000; AID 588342;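 note: plate controls were vehicle for no effect and reference inhibitor for full effect; nearly all actives have a fitted effect of over 55% in size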
Target sequence (P08659 whole entry, looked up): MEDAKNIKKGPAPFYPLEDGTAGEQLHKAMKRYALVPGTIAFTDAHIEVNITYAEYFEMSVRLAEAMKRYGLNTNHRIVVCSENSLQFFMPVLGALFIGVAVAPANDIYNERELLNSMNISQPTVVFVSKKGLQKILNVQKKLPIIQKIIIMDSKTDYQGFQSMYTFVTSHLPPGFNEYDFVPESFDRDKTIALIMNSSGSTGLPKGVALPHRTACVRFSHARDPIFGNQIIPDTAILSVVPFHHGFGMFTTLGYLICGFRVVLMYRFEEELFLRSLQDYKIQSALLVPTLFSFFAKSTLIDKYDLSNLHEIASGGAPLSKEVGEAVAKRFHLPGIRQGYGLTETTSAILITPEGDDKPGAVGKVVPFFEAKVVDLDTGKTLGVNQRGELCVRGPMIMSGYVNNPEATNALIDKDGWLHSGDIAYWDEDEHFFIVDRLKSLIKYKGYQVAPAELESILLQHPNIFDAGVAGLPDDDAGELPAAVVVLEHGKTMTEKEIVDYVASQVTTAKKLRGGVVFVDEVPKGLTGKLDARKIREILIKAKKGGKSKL
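Purified P. pyralis luciferase, 10 nM final, with Km-level 10 uM D-luciferin and 10 uM ATP in 50 mM Tris acetate pH 7.5, 10 mM Mg acetate, 0.01% Tween-20, 0.05% BSA; 6-point qHTS titration about 60 µM downward; luminescence read.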
* marks the source's active call; other numbers are inactive results; [ ] = another dose, or the depositor's remark. Calls come from the whole dose curve; as a rule, active = well fitted curve in the direction sought with a large enough effect; inconclusive = small, poorly fitted or top-dose-only effect, or another doubt; inactive = no such curve, though single readings can be large; an effect the other way counts as inactive or inconclusive. Potency is the fitted concentration of half-maximal effect.

Screening CCOc1ccc(OCC)c(NC(=O)C2CCN(c3nnc(-n4cccc4)s3)CC2)c1 returned FLuc counter 2%.
For O=C(O)c1ccc(OS(=O)(=O)c2ccc(Cl)s2)cc1 the results were ELG1 genotox 3%, p53 reactivator 1%, Rab9 promoter act -5%, NPC1 promoter act 5% and FLuc counter 3%.
O=C(N/N=C/c1cn(-c2ccccc2)nc1-c1cccnc1)c1cccnc1 was read as ELG1 genotox -3%, p53 reactivator 2%, Rab9 promoter act -7%, SMN2 splice enh -12%, NPC1 promoter act -4% and FLuc counter inconclusive.
Screening CC(C)(Oc1ccc(Cl)cc1)C(=O)OCC(=O)NCCc1ccccc1 returned ELG1 genotox 2%, p53 reactivator -1%, Rab9 promoter act 9%, NPC1 promoter act 0% and FLuc counter 1%.
`CCC1CCc2sc(C(=O)NCC3CCCO3)cc2C1` (stereo not given) gave ELG1 genotox inconclusive, p53 reactivator inconclusive, Rab9 promoter act 1.8µM*, NPC1 promoter act 2.8µM* and FLuc counter 5.4µM*.
Screening COc1ccc(NC(=O)CSc2ccccc2)c([N+](=O)[O-])c1 returned ELG1 genotox inconclusive, p53 reactivator 1%, Rab9 promoter act inconclusive, SMN2 splice enh inconclusive, NPC1 promoter act inconclusive and FLuc counter 27µM*.
`O=C(Nc1nc(-c2cccs2)cs1)c1ccco1` gave ELG1 genotox 10µM*, p53 reactivator 3%, Rab9 promoter act 3.2µM*, SMN2 splice enh 13µM*, NPC1 promoter act 4µM* and FLuc counter 8.5µM*.
`O=C1O/C(=C/Br)CCC1c1cccc2ccccc12` (stereo not given) gave Rab9 promoter act -43%[46.1 µM], SMN2 splice enh -43% and NPC1 promoter act -35%[46.1 µM].
COCCCNC(=O)c1ccccc1Oc1ccccc1 was read as ELG1 genotox 0%, p53 reactivator 2%, Rab9 promoter act -4%, SMN2 splice enh -11%, NPC1 promoter act 0% and FLuc counter 2%.
For COc1ccc(-c2cc(C(=O)NCCN3CCOCC3)c3ccccc3n2)cc1 the results were ELG1 genotox -1%, p53 reactivator 10%, Rab9 promoter act 1%, SMN2 splice enh -6%, NPC1 promoter act 0% and FLuc counter 17µM*.
Cc1c(CC(=O)NCCCC(=O)O)c(=O)oc2cc3oc4c(c3cc12)CCCC4 was read as ELG1 genotox 2%, p53 reactivator 11%, Rab9 promoter act -3%, NPC1 promoter act 0% and FLuc counter 21µM*.
For O=C(NC(=S)NC1CCCCC1)c1ccc(F)cc1 the results were ELG1 genotox inconclusive, p53 reactivator inconclusive, Rab9 promoter act 4µM*, NPC1 promoter act inconclusive and FLuc counter inconclusive.
COc1cc(-c2cc(C(=O)Nc3ccc(O)cc3)c3ccccc3n2)cc(OC)c1OC was read as ELG1 genotox -10%, p53 reactivator -6%, Rab9 promoter act -8%, NPC1 promoter act 3% and FLuc counter inconclusive.
For COc1ccc(S(=O)(=O)N2CCOCC2)cc1C(=O)N(C)Cc1ccco1 the results were ELG1 genotox 1% and p53 reactivator -3%.
O=C(Nc1ccc(NC(=O)c2cccs2)cc1)c1ccc2c(c1)OCCO2 was read as ELG1 genotox inconclusive, p53 reactivator -2%, Rab9 promoter act -16%, NPC1 promoter act -4% and FLuc counter -7%.
O=C(/C=C/Nc1ccc(Br)cc1F)c1ccccc1 was read as ELG1 genotox inconclusive, Rab9 promoter act 0.45µM*, SMN2 splice enh -43%, NPC1 promoter act 1.3µM* and FLuc counter 0.11µM*.
`CC(C)Sc1nc(SCC(=O)NCc2ccco2)c2c3c(sc2n1)COC(C)(C)C3` gave ELG1 genotox inconclusive, p53 reactivator inconclusive, Rab9 promoter act 13%, SMN2 splice enh -1%, NPC1 promoter act 7% and FLuc counter 9.5µM*.
Screening Cc1nc2ccn(Cc3ccco3)c(=O)c2cc1C(=O)N1CCN(c2ccc(F)cc2)CC1 returned FLuc counter 0%.
Screening O=C(O)COn1c(-c2ccccc2)nc2ccc([N+](=O)[O-])cc21 returned ELG1 genotox 18%, p53 reactivator 16%, Rab9 promoter act inconclusive, SMN2 splice enh 29%, NPC1 promoter act 26% and FLuc counter 15µM*.
For Cc1ccc(-c2cc(C(=O)O)c3ccccc3n2)s1 the results were ELG1 genotox inconclusive, p53 reactivator 21%, Rab9 promoter act 23%, NPC1 promoter act 29% and FLuc counter 2.7µM*.
Screening Cc1ccc(-c2csc(NC(=O)c3cccc(S(=O)(=O)N4CCN(C)CC4)c3)n2)cc1 returned ELG1 genotox -5%, p53 reactivator 4%, Rab9 promoter act 1%, SMN2 splice enh -70%, NPC1 promoter act -5% and FLuc counter -19%.
Screening O=C(Nc1ccccc1)Nc1ccc2c(c1)CCC2 returned ELG1 genotox inconclusive, p53 reactivator 22%, Rab9 promoter act 3.5µM*, NPC1 promoter act 2.5µM* and FLuc counter 2.7µM*.
O=c1c2ccccc2nnn1CSc1nnc2sc3ccccc3n12 was read as ELG1 genotox inconclusive, p53 reactivator -16%, Rab9 promoter act 0.32µM*, SMN2 splice enh 2.2µM*, NPC1 promoter act 0.4µM* and FLuc counter 1.9µM*.
For O=C(Nc1cccc(S(=O)(=O)Nc2ccc(Cl)cc2)c1)c1ccc(Cl)nc1 the results were ELG1 genotox 0%, p53 reactivator 2%, Rab9 promoter act -23%, NPC1 promoter act -21% and FLuc counter 3%.
For O=C(NNC(=O)c1cccs1)c1ccc2ccccc2c1 the results were ELG1 genotox inconclusive, p53 reactivator 1%, Rab9 promoter act inconclusive, SMN2 splice enh 10%, NPC1 promoter act 18% and FLuc counter -18%.
Screening Cc1cccc(OCCCn2c(=O)sc3ccccc32)c1 returned ELG1 genotox inconclusive, p53 reactivator inconclusive, Rab9 promoter act 3.2µM*, SMN2 splice enh -5%, NPC1 promoter act 6% and FLuc counter 21µM*.
Screening CCOc1ccc(/C=C/C(=O)c2ccccc2)cc1 returned ELG1 genotox inconclusive, p53 reactivator inconclusive, Rab9 promoter act 0.79µM*, NPC1 promoter act 1.1µM* and FLuc counter 0.15µM*.
Screening COc1ccccc1NC(=O)CCn1nc(-c2ccccc2OC)c2c(C)cc(C)nc21 returned SMN2 splice enh -12% and FLuc counter -16%.
`COc1cc2cc(C(=O)N3CCOCC3)cc(-c3ccc(C)cc3)c2cc1OC` gave ELG1 genotox -7%, p53 reactivator -3%, Rab9 promoter act 4%, NPC1 promoter act -3% and FLuc counter -1%.
`CCOC(=O)c1cccc(NC(=O)CC2C(=O)N(c3ccc(Cl)cc3)C(=O)N2C2CCCC2)c1` (stereo not given) gave FLuc counter -14%.
